Experimental data published in the supplement of paper PMC9694430.

system: T1, LOC_OS01G52050-cb004; assay: thermal shift delta Tm vs DMSO control; higher = stronger stabilization (binding); conditions: 12.5 µM; protein concentration 2 µM
T1 sequence (whole entry): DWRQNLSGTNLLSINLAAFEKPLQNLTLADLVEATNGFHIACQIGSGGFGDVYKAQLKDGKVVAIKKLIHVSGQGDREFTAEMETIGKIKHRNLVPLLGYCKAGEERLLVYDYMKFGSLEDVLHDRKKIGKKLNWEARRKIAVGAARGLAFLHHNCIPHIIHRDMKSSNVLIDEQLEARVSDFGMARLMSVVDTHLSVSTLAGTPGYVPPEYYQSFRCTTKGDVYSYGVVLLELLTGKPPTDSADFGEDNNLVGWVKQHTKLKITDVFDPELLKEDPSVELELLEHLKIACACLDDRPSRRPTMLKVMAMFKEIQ
Procedure, shortened: (§1)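 Purified, E. coli-expressed rice kinase domain constructs were tested by differential scanning fluorimetry in 96-well plates: 19.5 μl of 2 μM kinase in 100 mM potassium phosphate pH 7.5, 150 mM NaCl, 10% glycerol, 5 × SYPRO Orange, plus compound in DMSO. Fluorescence was read from 25°C to 95°C at 0.05°C/s. Melting temperatures came from Boltzmann fits, and the shift is the triplicate mean relative to protein with DMSO alone.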

Compound | thermal shift delta Tm
COCCNCc1ccc(-c2cc3nccc(Oc4ccc(NC(=O)C5(C(=O)Nc6ccc(F)cc6)CC5)cc4F)c3s2)nc1 [Sitravatinib (MGCD516)] | 4.17 °C
COCC(=O)NC/C=C/c1ccc2ncnc(Nc3ccc(Oc4ccc(C)nc4)c(C)c3)c2c1 | 0.35 °C
O=C(NOC[C@H](O)CO)c1ccc(F)c(F)c1Nc1ccc(I)cc1F | 0.59 °C
Cc1cc(Nc2cc(N3CCN(C)CC3)nc(/C=C/c3ccccc3)n2)n[nH]1 | 3.7 °C
Nc1nc(N)c2nc(-c3cccc(O)c3)c(-c3cccc(O)c3)nc2n1 | 1.16 °C
Cc1nc(Nc2ncc(C(=O)Nc3c(C)cccc3Cl)s2)cc(N2CCN(CCO)CC2)n1 [Dasatinib] | 0.79 °C
O=C(c1ccc(Nc2nccc(-c3cc4ccccc4s3)n2)cc1)N1CCC(N2CCCC2)CC1 [IKK-16 (IKK Inhibitor VII)] | 4.5 °C
CC(C)CC(=O)Nc1n[nH]c2c1CN(C(=O)C1CCN(C)CC1)C2(C)C | 0.59 °C
COc1cc2c(Oc3ccc(NC(=O)C4(C(=O)Nc5ccc(F)cc5)CC4)cc3F)ccnc2cc1OCCCN1CCOCC1 | 4.66 °C
OCCn1cc(-c2cnc3nnn(Cc4ccc5ncccc5c4)c3n2)cn1 | 0.09 °C
CC(C)(C)c1nc(-c2ccc(NC(=O)Nc3cccc(C(F)(F)F)c3)c3ccccc23)c2c(N)nccn12 [kira6] | 5.68 °C
COc1ccc(-c2ccc3ncc4c(c3c2)n(-c2ccc(N3CCNCC3)c(C(F)(F)F)c2)c(=O)n4C)cn1 | 4.2 °C
FC(F)(F)c1ccc(CNc2ccc(Cc3c[nH]c4ncc(Cl)cc34)cn2)cn1 [Pexidartinib (PLX3397)] | 10.2 °C
Cc1nc(NC(=O)N2CCC[C@H]2C(N)=O)sc1-c1ccnc(C(C)(C)C(F)(F)F)c1 [Alpelisib (BYL719)] | 0.12 °C
O=C(NCCO)c1cccc(-c2cc(Nc3ccc(OC(F)(F)F)cc3)ncn2)c1 | 1.46 °C
C[C@@H](Nc1cc(F)cc(F)c1)c1cc(C(=O)N(C)C)cc2c(=O)cc(N3CCOCC3)oc12 | -0.12 °C
C[C@@H]1COCCN1c1cc(=O)n2c(n1)N(Cc1cncc(Cl)c1)[C@H](C(F)(F)F)CC2 | 0.49 °C
CNc1nc(-c2ccc3c(N)n[nH]c3c2)cc(N2C[C@@H](C(=O)NC3CCCCC3)CC[C@H]2C)n1 | 0.02 °C
COc1cc(N2CCC(N(C)C)CC2)ccc1Nc1ncc(Cl)c(Nc2ccccc2P(C)(C)=O)n1 | 3.85 °C

Compound | thermal shift delta Tm
CN1CCN(c2ccc3nc(-c4c(N)c5c(F)cccc5[nH]c4=O)[nH]c3c2)CC1 [Dovitinib (TKI258) Lactate] | 6.95 °C
N#C/C(=C(/N)Sc1ccc(N)cc1)c1ccccc1C(F)(F)F | 0.3 °C
Cc1c(C(=O)N2CCOc3ccc(-c4ccc(N)nc4)cc3C2)ccc(S(C)(=O)=O)c1F | 0.52 °C
CCOc1cc2ncc(C#N)c(Nc3ccc(F)c(Cl)c3)c2cc1NC(=O)/C=C/CN(C)C [Pelitinib (EKB-569)] | 3.13 °C
Oc1ccc(Nc2nc(-c3ccc(Cl)cc3)cs2)cc1 | 3.09 °C
O=C(Nc1ccccc1C(=O)NC1CCCCNC1=O)c1cc2ccccc2s1 (centres undefined) | -0.05 °C
CC(C)c1c2cc(-c3ccnc(NC4CCC(NC5CCOCC5)CC4)n3)ccc2nn1C (centres undefined) | 2.13 °C
NCC(=O)Nc1ccc(-n2nc(C(F)(F)F)cc2-c2ccc3c(ccc4ccccc43)c2)cc1 | 2.4 °C
Cc1cc(NC(=O)c2cccc(NC(=O)/C=C/CN(C)C)c2)ccc1Nc1nccc(-c2cccnc2)n1 | 0.75 °C
N#Cc1ccc2ncnc(NCCc3ccccc3)c2c1 [Senexin A] | 2.96 °C
CCOc1cn(-c2ccc(F)cc2C)nc1C(=O)Nc1ccc(Oc2ccnc3cc(OC)c(OC)cc23)c(F)c1 | 2.08 °C
Fc1ccc2[nH]ccc2c1-c1nc(N2CCOCC2)c2sc(CN3CCN(CC4CC4)CC3)cc2n1 | 0.03 °C
COc1cccc2cc(-c3nc([C@H]4CC[C@H](C(=O)O)CC4)n4ncnc(N)c34)[nH]c12 | 0.07 °C
N#Cc1cnc(Nc2cc(NC[C@H]3CNCCO3)c(C(F)(F)F)cn2)cn1 | 5.23 °C
O=C(NOCCO)c1ccc2cncn2c1Nc1ccc(I)cc1F | 0.41 °C
COc1cc2c(Nc3ccc(NC(=O)c4ccccc4)cc3)ncnc2cc1OCCCN1CCOCC1 | 0.94 °C
NC(=O)Nc1cc(-c2cccc(F)c2)sc1C(=O)N[C@H]1CCCNC1 | 11.6 °C
CNC(=O)c1ccc(-c2cnc3ncc(Cc4ccc5ncccc5c4)n3n2)cc1F | 0.32 °C

system: LOC_OS01G57100-cb003; assay: as above; conditions: 12.5 µM; protein concentration 2 µM
Procedure, shortened: as §1

Compound | thermal shift delta Tm
COCCNCc1ccc(-c2cc3nccc(Oc4ccc(NC(=O)C5(C(=O)Nc6ccc(F)cc6)CC5)cc4F)c3s2)nc1 [Sitravatinib (MGCD516)] | 0.24 °C
COCC(=O)NC/C=C/c1ccc2ncnc(Nc3ccc(Oc4ccc(C)nc4)c(C)c3)c2c1 | -0.71 °C
O=C(NOC[C@H](O)CO)c1ccc(F)c(F)c1Nc1ccc(I)cc1F | 0.81 °C
Cc1cc(Nc2cc(N3CCN(C)CC3)nc(/C=C/c3ccccc3)n2)n[nH]1 | 0.41 °C
Nc1nc(N)c2nc(-c3cccc(O)c3)c(-c3cccc(O)c3)nc2n1 | 2.01 °C
Cc1nc(Nc2ncc(C(=O)Nc3c(C)cccc3Cl)s2)cc(N2CCN(CCO)CC2)n1 [Dasatinib] | 0.7 °C
O=C(c1ccc(Nc2nccc(-c3cc4ccccc4s3)n2)cc1)N1CCC(N2CCCC2)CC1 [IKK-16 (IKK Inhibitor VII)] | 0.94 °C
CC(C)CC(=O)Nc1n[nH]c2c1CN(C(=O)C1CCN(C)CC1)C2(C)C | 1.01 °C
COc1cc2c(Oc3ccc(NC(=O)C4(C(=O)Nc5ccc(F)cc5)CC4)cc3F)ccnc2cc1OCCCN1CCOCC1 | 0.61 °C
OCCn1cc(-c2cnc3nnn(Cc4ccc5ncccc5c4)c3n2)cn1 | 0.41 °C
CC(C)(C)c1nc(-c2ccc(NC(=O)Nc3cccc(C(F)(F)F)c3)c3ccccc23)c2c(N)nccn12 [kira6] | 0.63 °C
COc1ccc(-c2ccc3ncc4c(c3c2)n(-c2ccc(N3CCNCC3)c(C(F)(F)F)c2)c(=O)n4C)cn1 | 1.82 °C
FC(F)(F)c1ccc(CNc2ccc(Cc3c[nH]c4ncc(Cl)cc34)cn2)cn1 [Pexidartinib (PLX3397)] | 1.87 °C
Cc1nc(NC(=O)N2CCC[C@H]2C(N)=O)sc1-c1ccnc(C(C)(C)C(F)(F)F)c1 [Alpelisib (BYL719)] | 0.37 °C
O=C(NCCO)c1cccc(-c2cc(Nc3ccc(OC(F)(F)F)cc3)ncn2)c1 | 1.41 °C
C[C@@H](Nc1cc(F)cc(F)c1)c1cc(C(=O)N(C)C)cc2c(=O)cc(N3CCOCC3)oc12 | 0.51 °C
C[C@@H]1COCCN1c1cc(=O)n2c(n1)N(Cc1cncc(Cl)c1)[C@H](C(F)(F)F)CC2 | 1.19 °C
CNc1nc(-c2ccc3c(N)n[nH]c3c2)cc(N2C[C@@H](C(=O)NC3CCCCC3)CC[C@H]2C)n1 | 2.04 °C
COc1cc(N2CCC(N(C)C)CC2)ccc1Nc1ncc(Cl)c(Nc2ccccc2P(C)(C)=O)n1 | 4.55 °C

Compound | thermal shift delta Tm
CN1CCN(c2ccc3nc(-c4c(N)c5c(F)cccc5[nH]c4=O)[nH]c3c2)CC1 [Dovitinib (TKI258) Lactate] | 1.26 °C
N#C/C(=C(/N)Sc1ccc(N)cc1)c1ccccc1C(F)(F)F | 0.82 °C
Cc1c(C(=O)N2CCOc3ccc(-c4ccc(N)nc4)cc3C2)ccc(S(C)(=O)=O)c1F | -0.07 °C
CCOc1cc2ncc(C#N)c(Nc3ccc(F)c(Cl)c3)c2cc1NC(=O)/C=C/CN(C)C [Pelitinib (EKB-569)] | 2.45 °C
Oc1ccc(Nc2nc(-c3ccc(Cl)cc3)cs2)cc1 | -1.22 °C
O=C(Nc1ccccc1C(=O)NC1CCCCNC1=O)c1cc2ccccc2s1 (centres undefined) | 1.14 °C
CC(C)c1c2cc(-c3ccnc(NC4CCC(NC5CCOCC5)CC4)n3)ccc2nn1C (centres undefined) | 0.61 °C
NCC(=O)Nc1ccc(-n2nc(C(F)(F)F)cc2-c2ccc3c(ccc4ccccc43)c2)cc1 | 0.88 °C
Cc1cc(NC(=O)c2cccc(NC(=O)/C=C/CN(C)C)c2)ccc1Nc1nccc(-c2cccnc2)n1 | 1.86 °C
N#Cc1ccc2ncnc(NCCc3ccccc3)c2c1 [Senexin A] | -0.12 °C
CCOc1cn(-c2ccc(F)cc2C)nc1C(=O)Nc1ccc(Oc2ccnc3cc(OC)c(OC)cc23)c(F)c1 | 0.32 °C
Fc1ccc2[nH]ccc2c1-c1nc(N2CCOCC2)c2sc(CN3CCN(CC4CC4)CC3)cc2n1 | 1.16 °C
COc1cccc2cc(-c3nc([C@H]4CC[C@H](C(=O)O)CC4)n4ncnc(N)c34)[nH]c12 | 2.68 °C
N#Cc1cnc(Nc2cc(NC[C@H]3CNCCO3)c(C(F)(F)F)cn2)cn1 | 0.46 °C
O=C(NOCCO)c1ccc2cncn2c1Nc1ccc(I)cc1F | 1.19 °C
COc1cc2c(Nc3ccc(NC(=O)c4ccccc4)cc3)ncnc2cc1OCCCN1CCOCC1 | 0.97 °C
NC(=O)Nc1cc(-c2cccc(F)c2)sc1C(=O)N[C@H]1CCCNC1 | 4.78 °C
CNC(=O)c1ccc(-c2cnc3ncc(Cc4ccc5ncccc5c4)n3n2)cc1F | 0.49 °C
